Assay results reported in PubChem BioAssay (Tox21).
Inconclusive results are not listed. Active and inactive are the calls of the source. The call rests on the fitted dose curve; in most records, active means well fitted activation curve with a large enough effect in the repeat runs; inconclusive means weak or mixed curves; inactive means flat fitted curve, though single readings scatter.

Assay: A CellTox Green Cytotoxicity Assay to monitor cytotoxicity in HepG2 cells - 40 hour (AID 1224879); further: nearly all actives have a fitted effect of over 40% in size
Conditions: CellTox Green fluorescence; series mostly up to 76.8 µM; cytotoxicity increase: at the top concentration
Text: National Center for Advancing Translational Sciences [NCATS]
NIH Chemical Genomics Center [NCGC]
U.S. Environmental Protection Agency [EPA]
National Institutes of Environmental Health Sciences [NIEHS]
National Toxicology Program [NTP]
Cell-based models are critical for drug discovery. Determining the natural cytotoxic effects resulting from test compounds is an essential research activity. A CellTox Green Cytotoxicity Assay to monitor cytotoxicity in real time of continues cell culture during 40 hours of the compound treatment was used to screen Tox21 10K library compounds in HepG2 cells. CellTox Green Cytotoxicity Assay is a nonlytic, homogeneous, biofluorescent method to measure cytotoxicity in cell culture after experimental manipulation. The assay system uses a proprietary asymmetric cyanine dye that is excluded from viable cells but preferentially stains the dead cell's DNA. […] Viable cells produce no appreciable increases in fluorescence. Therefore, the fluorescence signal produced by the binding interaction with dead cell DNA is proportional to cytotoxicity.
The mixture of HepG2 cell suspension and reagents were dispensed at 600cells/6 ul/well in 1536-well tissue culture treated black solid bottom plates using a Multidrop dispenser. After the assay plates were incubated at a 37 C/5% CO2 incubator for 5 hours, 23 nL of compounds dissolved in DMSO, positive and negative controls was transferred to the assay plate by a pintool work station. The plates were incubated at 37 C for 40 hours. The fluorescence intensity were measured at 0h, 8h, 16h, 24h, 32h and 40h time points using ViewLux plate reader during compound treatment.
On the % scale 0 is the no-effect control and ±100 the full control effect; potency means the concentration at half of the fitted maximal effect.

Row | SMILES | cytotoxicity increase | Potency
1 | CCCCN(CCCC)C(=S)[S-].CCCCN(CCCC)C(=S)[S-].[Ni+2] | -2.06% [at 35.3 µM] (inactive) | 
2 | CN1CCc2cc3c(cc2C1O)OCO3 (stereo not given) | -0.171% (inactive) | 
3 | CC1(C)C(C=C(Cl)Cl)C1C(=O)OC(C#N)c1ccc(F)c(Oc2ccccc2)c1 (stereo not given) | -17% (inactive) | 
4 | CCC(OC(C)=O)C(CC(C)NC)(c1ccccc1)c1ccccc1 (stereo not given) |  | 55.4 µM (active)
5 | Fc1ccc(C(OCCN2CCN(CCCc3ccccc3)CC2)c2ccc(F)cc2)cc1 |  | 23.9 µM (active)
6 | CC[C@H](C)[C@H]1O[C@]2(C=C[C@@H]1C)C[C@@H]1C[C@@H](C/C=C(\C)[C@@H](O[C@H]3C[C@H](OC)[C@@H](O[C@H]4C[C@H](OC)[C@@H](NC)[C@H](C)O4)[C@H](C)O3)[C@@H](C)/C=C/C=C3\CO[C@@H]4[C@H](O)C(C)=C[C@@H](C(=O)O1)[C@]34O)O2 |  | 9.77 µM (active)
7 | CC(C)c1c(CN(C)C(C)Cc2ccccc2)n(C)n(-c2ccccc2)c1=O (stereo not given) | 24.5% [at 35.3 µM] (inactive) | 
8 | C1=CCC=C1 | -16.7% (inactive) | 
9 | CC(C)=CC1C(C(=O)OC(C#N)c2cccc(Oc3ccccc3)c2)C1(C)C (stereo not given) | -13.9% (inactive) | 
10 | O=[N+]([O-])c1cc(C(F)(F)F)c(Cl)c([N+](=O)[O-])c1Nc1ncc(C(F)(F)F)cc1Cl |  | 3.89 µM (active)
11 | N#CC(C#N)=NNc1cccc(Cl)c1 |  | 12.3 µM (active)
12 | CCOC(=O)Cc1ccccc1 | 2.3% (inactive) | 
13 | CO/N=C(/C1=NOCCO1)c1ccccc1Oc1ncnc(Oc2ccccc2Cl)c1F | -0.555% (inactive) | 
14 | ClSC(Cl)(Cl)Cl | 5.18% (inactive) | 
15 | NC1CCC(CC2CCC(N)CC2)CC1 (stereo not given) | -0.0737% (inactive) | 
16 | CCNS(=O)(=O)C(F)(F)C(F)(F)C(F)(F)C(F)(F)C(F)(F)C(F)(F)C(F)(F)C(F)(F)F | 13.2% (inactive) | 
17 | O.O.O.O.O.O.O=S(=O)([O-])[O-].[Ni+2] | -25.2% [at 35.3 µM] (inactive) | 
18 | CSC1=N[C@@](C)(c2ccccc2)C(=O)N1Nc1ccccc1 | -0.933% (inactive) | 
19 | Cc1cnc2c(C(=O)O)c(Cl)ccc2c1 | 4.23% (inactive) | 
20 | c1ccc(Nc2ccc(Nc3ccccc3)cc2)cc1 | -1.9% (inactive) | 

Row | SMILES | cytotoxicity increase | Potency
21 | CCOP(=S)(OCC)Oc1cc(C)nc(N(CC)CC)n1 | -7.29% (inactive) | 
22 | CC(=O)[O-].CC(=O)[O-].O.O.[Zn+2] | -0.54% (inactive) | 
23 | S=C=Nc1ccccc1 | -0.839% (inactive) | 
24 | CN | -0.195% (inactive) | 
25 | CCCN | -2.03% (inactive) | 
26 | CN(C)CCc1c[nH]c2ccccc12 | 5.26% (inactive) | 
27 | CC(=O)[O-].CC(=O)[O-].CC(=O)[O-].[Cr+3] | -0.0532% (inactive) | 
28 | CC(C)(C)c1ccc(OP(=O)(Oc2ccccc2)Oc2ccccc2)cc1 | 4.73% (inactive) | 
29 | Cc1c([N+](=O)[O-])cc2c(c1[N+](=O)[O-])C(C)(C)CC2(C)C | -10.5% (inactive) | 
30 | BrCCCBr | -13.3% (inactive) | 
31 | O=C(O)[C@H](O)[C@@H](O)C(=O)O | -7.45% (inactive) | 
32 | CC(Cc1ccccc1)N(C)Cc1ccco1 (stereo not given) | 6.45% [at 35.3 µM] (inactive) | 
33 | COc1cnc(OC)n2nc(NS(=O)(=O)c3c(OCC(F)F)cccc3C(F)(F)F)nc12 | -12.3% (inactive) | 
34 | Clc1cc(Cl)c(-c2cc(Cl)c(Cl)cc2Cl)cc1Cl | -6.5% [at 35.3 µM] (inactive) | 
35 | CN1C2CCC(C)(C)C1CC(OC(=O)C(O)(c1cccs1)c1cccs1)C2 (stereo not given) | 18.1% [at 35.3 µM] (inactive) | 
36 | Cc1ccccc1OP(=O)(Oc1ccccc1C)Oc1ccccc1C | 2.54% (inactive) | 
37 | O=NN(CCO)CCO | 1.58% (inactive) | 
38 | ClC1=C(Cl)[C@]2(Cl)[C@@H]3[C@H]4C[C@H]([C@@H]5O[C@H]45)[C@@H]3[C@@]1(Cl)C2(Cl)Cl | 1.02% (inactive) | 
39 | O=S1OCC2C(CO1)C1(Cl)C(Cl)=C(Cl)C2(Cl)C1(Cl)Cl (stereo not given) |  | 54.9 µM (active)
40 | N#Cc1ccc(N(CC(N)=O)CC(F)(F)F)cc1C(F)(F)F | -8.89% (inactive) | 
